This note sets out measurements from PubChem BioAssay.

A number with no mark means an inactive call. How the calls were made is not given here.

As usually defined, the inhibition is how much of the control response was suppressed.

Pantothenate synthetase (Mycobacterium tuberculosis (strain ATCC 25618 / H37Rv)), sequence (P9WIL5 whole entry, looked up): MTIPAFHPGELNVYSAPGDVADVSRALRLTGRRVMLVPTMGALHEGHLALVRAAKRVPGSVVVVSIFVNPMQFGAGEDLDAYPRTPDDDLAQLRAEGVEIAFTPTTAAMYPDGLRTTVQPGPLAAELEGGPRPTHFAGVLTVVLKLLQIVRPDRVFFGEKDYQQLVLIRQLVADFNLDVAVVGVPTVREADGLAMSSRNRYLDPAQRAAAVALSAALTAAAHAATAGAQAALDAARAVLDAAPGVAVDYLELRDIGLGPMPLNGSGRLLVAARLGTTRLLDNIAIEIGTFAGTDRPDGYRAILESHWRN

This assay has as its target Pantothenate synthetase (Mycobacterium tuberculosis (strain ATCC 25618 / H37Rv)) (UniProt P9WIL5). Put plainly: Recombinant Mtb pantothenate synthetase (PanC) inhibitors, coupled enzyme, confirmatory (AID 375).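 Further: 0% = full reaction with vehicle and 100% = no enzyme background.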 The conditions noted are these: coupled enzyme assay; at 10 µM, active compounds read high.
Take `COc1ccc(NC2c3ncccc3C(=O)N2Cc2ccccc2)c(OC)c1` (centres undefined): the inhibition was 0%.

On to `CCCn1nnc(NCc2ccc(OCc3cccs3)c(OC)c2)n1`, for which the inhibition was 0%. The value for `N#CCC(=O)Nc1ncn(Cc2ccccc2Cl)n1` was 0%. Regarding `CCOC(=O)C1=C(C)NC(C)=C(C(=O)OCC)C1c1cc(N)ccc1OC(F)F`, the inhibition is 0%. `CCN(CC)S(=O)(=O)c1ccc2oc(C(=O)N3CCOCC3)c(C)c2c1`: the inhibition was 0%. Consider `CC1(C)Cc2noc(N)c2C(C)(C)N1OC(=O)c1cccs1`, for which the inhibition was 0%.

For `COc1ccc(NC(=O)CN(c2ccc(C(C)C)cc2)S(=O)(=O)c2c(C)noc2C)cc1OC`, the inhibition is 0%. Then `Cc1cc(OCC(=O)N2CCCC2)cc(C)c1Cl`, with 2%; and `O=C(NCc1cccnc1)c1ccc(=O)oc1`, with 3%; and `COc1ccc(C(=O)NCc2ccccc2OC)cc1`, with 0%. The value for `Cc1ccc(-n2ncc(C(=O)N3CCc4ccccc4C3)c2NC(=O)c2ccco2)cc1C` was 0%; that for `Cn1cc(Br)c(C(=O)NC2CCCCC2)n1` was 4%; that for `Cc1cnc(NC(=O)CSc2nnc(COc3c(C)cccc3C)o2)s1` was 8%. For the compound `Cc1ccc(S(=O)(=O)N2C(=O)CCC2C(=O)Nc2ccc3c(c2)OCCO3)cc1` (centres undefined), the inhibition was 0%. As to `Cc1c(NC(=O)CN2c3cccc4cccc(c34)S2(=O)=O)c(=O)n(-c2ccccc2)n1C`, the inhibition is 0%.

For the compound `O=C(C1CCN(S(=O)(=O)N2CCC3(CC2)OCCO3)CC1)N1CCOCC1`, the inhibition was 0%.

On to `O=C(COc1ccccc1Cl)N1CCCC1`, for which the inhibition is 2%. On to `Cc1nnc(SCc2nnc(-c3ccccc3Br)o2)n1-c1ccccc1`, for which the inhibition is 0%. The value for `N#CC(C(=O)c1ccco1)c1ccccn1` (centres undefined) was 3%; that for `COCCNC(=O)c1cc2c(-c3ccccc3F)nn(C)c2s1` was 8%. In the case of `O=C(NC1CCCCC1)c1ccc(S(=O)(=O)N2CCCCC2)cc1`, the inhibition is 0%. For the compound `O=C(CCCN1C(=O)c2ccccc2C1=O)Oc1ccc(F)cc1`, the inhibition was 1%. Then `CCOC(=O)C1CCCN(C(=O)c2cc(=O)c3ccccc3o2)C1` (centres undefined), with 5%; and `CC1(C)NC(=O)N(CC(O)CN(Cc2ccccc2)Cc2ccccc2)C1=O` (centres undefined), with 0%.
